# In ChEMBL document CHEMBL2218924, “A broad activity screen in support of a chemogenomic map for kinase signalling research and drug discovery” (Biochem J, 2013):
# Experiments:
# [1] = biological target: T1, Ephrin type-A receptor 3 (Homo sapiens) (UniProt P29320); conditions: at 10 µM
# T1 sequence (whole entry): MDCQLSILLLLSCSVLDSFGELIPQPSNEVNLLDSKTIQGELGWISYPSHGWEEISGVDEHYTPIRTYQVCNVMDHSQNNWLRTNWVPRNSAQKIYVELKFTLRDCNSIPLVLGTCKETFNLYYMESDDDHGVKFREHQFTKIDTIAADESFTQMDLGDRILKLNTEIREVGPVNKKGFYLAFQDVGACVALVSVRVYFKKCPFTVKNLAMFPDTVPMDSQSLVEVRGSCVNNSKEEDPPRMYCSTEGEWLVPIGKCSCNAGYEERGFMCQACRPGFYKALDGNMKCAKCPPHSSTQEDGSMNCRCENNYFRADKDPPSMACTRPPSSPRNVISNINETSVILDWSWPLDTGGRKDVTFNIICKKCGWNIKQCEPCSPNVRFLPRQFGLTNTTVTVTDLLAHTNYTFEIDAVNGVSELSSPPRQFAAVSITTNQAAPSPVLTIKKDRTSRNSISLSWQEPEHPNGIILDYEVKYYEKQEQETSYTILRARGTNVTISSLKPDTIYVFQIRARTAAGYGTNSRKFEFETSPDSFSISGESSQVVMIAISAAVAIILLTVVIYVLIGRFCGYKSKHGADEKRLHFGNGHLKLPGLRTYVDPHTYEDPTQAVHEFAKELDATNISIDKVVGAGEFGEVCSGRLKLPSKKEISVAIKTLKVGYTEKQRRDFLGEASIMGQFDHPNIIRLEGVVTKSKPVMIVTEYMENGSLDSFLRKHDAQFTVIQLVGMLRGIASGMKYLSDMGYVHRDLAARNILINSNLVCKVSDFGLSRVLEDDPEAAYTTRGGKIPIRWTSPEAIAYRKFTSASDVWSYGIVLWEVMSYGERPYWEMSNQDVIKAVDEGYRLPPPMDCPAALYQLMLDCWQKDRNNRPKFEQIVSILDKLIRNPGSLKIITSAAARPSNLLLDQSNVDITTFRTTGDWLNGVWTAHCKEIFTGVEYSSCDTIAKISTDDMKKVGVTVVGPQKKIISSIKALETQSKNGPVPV
# [2] = biological target: Ephrin type-A receptor 4 (Homo sapiens) (UniProt P54764); conditions: at 1 µM
# Ephrin type-A receptor 4 (Homo sapiens), sequence (P54764 whole entry): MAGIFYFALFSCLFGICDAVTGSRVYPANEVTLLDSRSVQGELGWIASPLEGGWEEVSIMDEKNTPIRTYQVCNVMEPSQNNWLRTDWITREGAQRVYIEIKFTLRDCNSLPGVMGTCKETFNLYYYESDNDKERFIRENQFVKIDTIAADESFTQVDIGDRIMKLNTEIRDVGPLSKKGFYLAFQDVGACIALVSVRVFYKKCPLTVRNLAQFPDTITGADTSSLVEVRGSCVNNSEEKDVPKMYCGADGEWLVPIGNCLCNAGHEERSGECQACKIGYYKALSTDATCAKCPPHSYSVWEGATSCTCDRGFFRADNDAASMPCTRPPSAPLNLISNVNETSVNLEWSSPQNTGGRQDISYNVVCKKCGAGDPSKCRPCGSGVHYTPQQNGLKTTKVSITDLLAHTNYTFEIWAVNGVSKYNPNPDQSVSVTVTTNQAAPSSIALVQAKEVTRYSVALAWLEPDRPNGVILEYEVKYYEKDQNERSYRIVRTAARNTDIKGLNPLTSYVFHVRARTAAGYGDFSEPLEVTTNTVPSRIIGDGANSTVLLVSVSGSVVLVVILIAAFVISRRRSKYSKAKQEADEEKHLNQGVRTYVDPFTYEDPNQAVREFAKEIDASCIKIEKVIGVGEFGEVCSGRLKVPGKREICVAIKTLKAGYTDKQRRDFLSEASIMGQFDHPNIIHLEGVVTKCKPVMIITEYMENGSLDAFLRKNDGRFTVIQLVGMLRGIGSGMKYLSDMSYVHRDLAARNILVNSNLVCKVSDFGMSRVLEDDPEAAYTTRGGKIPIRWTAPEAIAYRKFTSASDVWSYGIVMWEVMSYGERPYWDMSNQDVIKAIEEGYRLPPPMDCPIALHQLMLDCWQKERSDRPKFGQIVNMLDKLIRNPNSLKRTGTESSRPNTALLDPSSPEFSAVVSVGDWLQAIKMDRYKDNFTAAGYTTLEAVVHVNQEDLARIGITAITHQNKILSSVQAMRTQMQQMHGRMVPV
# [3] = biological target: Ephrin type-A receptor 4 (Homo sapiens) (UniProt P54764); conditions: at 10 µM
# [4] = biological target: Ephrin type-A receptor 5 (Homo sapiens) (UniProt P54756); conditions: at 1 µM
# Ephrin type-A receptor 5 (Homo sapiens), sequence (P54756 whole entry): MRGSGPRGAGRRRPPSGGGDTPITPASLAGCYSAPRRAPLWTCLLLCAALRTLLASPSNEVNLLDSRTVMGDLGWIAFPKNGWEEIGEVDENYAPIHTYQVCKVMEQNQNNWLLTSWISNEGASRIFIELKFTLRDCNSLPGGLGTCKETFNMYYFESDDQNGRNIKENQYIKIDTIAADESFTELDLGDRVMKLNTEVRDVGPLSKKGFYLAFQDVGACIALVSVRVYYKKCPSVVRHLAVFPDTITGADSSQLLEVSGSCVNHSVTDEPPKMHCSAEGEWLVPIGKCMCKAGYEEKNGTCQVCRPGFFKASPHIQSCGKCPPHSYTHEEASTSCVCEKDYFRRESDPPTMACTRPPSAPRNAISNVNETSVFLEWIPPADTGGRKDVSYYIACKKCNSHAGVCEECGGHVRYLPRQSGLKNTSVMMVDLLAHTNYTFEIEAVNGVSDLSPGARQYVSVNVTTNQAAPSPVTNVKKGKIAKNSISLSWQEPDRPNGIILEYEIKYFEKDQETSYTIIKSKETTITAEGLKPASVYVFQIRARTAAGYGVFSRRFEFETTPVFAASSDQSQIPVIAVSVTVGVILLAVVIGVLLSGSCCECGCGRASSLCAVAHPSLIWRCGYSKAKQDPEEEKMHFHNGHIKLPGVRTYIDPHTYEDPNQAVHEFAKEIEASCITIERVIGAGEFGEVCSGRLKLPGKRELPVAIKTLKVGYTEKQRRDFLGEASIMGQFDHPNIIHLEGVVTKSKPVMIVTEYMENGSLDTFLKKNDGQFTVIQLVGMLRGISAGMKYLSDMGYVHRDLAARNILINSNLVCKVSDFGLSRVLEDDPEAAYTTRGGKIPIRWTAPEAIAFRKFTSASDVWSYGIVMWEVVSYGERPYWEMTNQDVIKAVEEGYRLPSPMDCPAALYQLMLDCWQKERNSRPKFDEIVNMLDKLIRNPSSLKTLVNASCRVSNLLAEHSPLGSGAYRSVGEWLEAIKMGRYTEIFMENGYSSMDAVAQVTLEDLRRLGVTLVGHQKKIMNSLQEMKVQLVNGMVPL
# [5] = biological target: Ephrin type-A receptor 5 (Homo sapiens) (UniProt P54756); conditions: at 10 µM
# [6] = biological target: Ephrin type-A receptor 7 (Homo sapiens) (UniProt Q15375); conditions: at 1 µM
# Ephrin type-A receptor 7 (Homo sapiens), sequence (Q15375 28-998 limits assumed): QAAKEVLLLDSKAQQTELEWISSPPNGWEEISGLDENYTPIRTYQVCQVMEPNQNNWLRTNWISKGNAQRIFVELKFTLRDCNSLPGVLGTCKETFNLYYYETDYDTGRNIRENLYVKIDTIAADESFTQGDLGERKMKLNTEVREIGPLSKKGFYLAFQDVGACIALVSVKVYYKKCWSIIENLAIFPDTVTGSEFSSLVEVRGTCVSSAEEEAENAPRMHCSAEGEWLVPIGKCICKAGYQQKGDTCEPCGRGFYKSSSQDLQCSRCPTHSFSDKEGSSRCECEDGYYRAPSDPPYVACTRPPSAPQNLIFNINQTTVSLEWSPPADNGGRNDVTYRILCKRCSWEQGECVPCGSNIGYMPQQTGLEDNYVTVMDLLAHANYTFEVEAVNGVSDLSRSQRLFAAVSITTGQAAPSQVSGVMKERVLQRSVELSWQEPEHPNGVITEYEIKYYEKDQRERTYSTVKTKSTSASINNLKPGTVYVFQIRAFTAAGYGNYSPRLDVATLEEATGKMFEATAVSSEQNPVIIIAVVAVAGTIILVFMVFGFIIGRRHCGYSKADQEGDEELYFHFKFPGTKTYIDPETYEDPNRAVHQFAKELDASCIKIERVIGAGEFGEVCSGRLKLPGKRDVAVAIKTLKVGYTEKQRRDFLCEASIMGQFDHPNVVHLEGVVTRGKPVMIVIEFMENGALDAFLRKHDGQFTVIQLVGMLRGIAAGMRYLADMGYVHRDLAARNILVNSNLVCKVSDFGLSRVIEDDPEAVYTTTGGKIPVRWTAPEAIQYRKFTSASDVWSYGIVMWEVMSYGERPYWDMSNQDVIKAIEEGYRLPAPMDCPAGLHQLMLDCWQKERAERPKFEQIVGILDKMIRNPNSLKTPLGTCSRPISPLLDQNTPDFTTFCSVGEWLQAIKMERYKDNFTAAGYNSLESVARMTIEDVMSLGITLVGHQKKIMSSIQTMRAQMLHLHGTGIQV
# [7] = biological target: Ephrin type-A receptor 7 (Homo sapiens) (UniProt Q15375); conditions: at 10 µM
# [8] = biological target: T2, Ephrin type-A receptor 8 (Homo sapiens) (UniProt P29322); conditions: at 1 µM
# T2 sequence (whole entry): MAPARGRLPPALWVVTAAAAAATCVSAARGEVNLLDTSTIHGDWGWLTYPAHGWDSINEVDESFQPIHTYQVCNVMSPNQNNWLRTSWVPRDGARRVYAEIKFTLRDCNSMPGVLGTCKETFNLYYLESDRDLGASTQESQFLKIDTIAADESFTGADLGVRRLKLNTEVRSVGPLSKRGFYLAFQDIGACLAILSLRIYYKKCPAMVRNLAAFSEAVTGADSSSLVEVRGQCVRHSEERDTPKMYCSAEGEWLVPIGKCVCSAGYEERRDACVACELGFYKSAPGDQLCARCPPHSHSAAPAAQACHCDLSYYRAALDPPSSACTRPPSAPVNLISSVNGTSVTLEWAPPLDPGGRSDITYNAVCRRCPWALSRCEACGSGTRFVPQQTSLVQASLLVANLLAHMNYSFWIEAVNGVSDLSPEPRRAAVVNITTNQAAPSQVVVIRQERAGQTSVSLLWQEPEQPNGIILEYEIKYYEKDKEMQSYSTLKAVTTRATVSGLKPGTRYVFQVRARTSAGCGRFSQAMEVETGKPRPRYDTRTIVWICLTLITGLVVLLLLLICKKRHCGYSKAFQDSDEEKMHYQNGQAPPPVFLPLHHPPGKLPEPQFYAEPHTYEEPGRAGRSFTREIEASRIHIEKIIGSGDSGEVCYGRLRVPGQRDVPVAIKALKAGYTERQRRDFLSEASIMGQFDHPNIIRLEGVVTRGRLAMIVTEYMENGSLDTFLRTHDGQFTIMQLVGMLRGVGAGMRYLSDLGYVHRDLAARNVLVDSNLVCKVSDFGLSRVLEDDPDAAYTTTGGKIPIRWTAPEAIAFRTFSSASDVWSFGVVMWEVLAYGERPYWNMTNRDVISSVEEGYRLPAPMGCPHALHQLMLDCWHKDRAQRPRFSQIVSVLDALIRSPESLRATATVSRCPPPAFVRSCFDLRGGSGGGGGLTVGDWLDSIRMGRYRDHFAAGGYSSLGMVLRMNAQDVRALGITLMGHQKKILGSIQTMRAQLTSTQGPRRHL
# [9] = biological target: T2, Ephrin type-A receptor 8 (Homo sapiens); conditions: at 10 µM
# [10] = biological target: T3, Ephrin type-B receptor 1 (Homo sapiens) (UniProt P54762); conditions: at 1 µM
# T3 sequence (whole entry): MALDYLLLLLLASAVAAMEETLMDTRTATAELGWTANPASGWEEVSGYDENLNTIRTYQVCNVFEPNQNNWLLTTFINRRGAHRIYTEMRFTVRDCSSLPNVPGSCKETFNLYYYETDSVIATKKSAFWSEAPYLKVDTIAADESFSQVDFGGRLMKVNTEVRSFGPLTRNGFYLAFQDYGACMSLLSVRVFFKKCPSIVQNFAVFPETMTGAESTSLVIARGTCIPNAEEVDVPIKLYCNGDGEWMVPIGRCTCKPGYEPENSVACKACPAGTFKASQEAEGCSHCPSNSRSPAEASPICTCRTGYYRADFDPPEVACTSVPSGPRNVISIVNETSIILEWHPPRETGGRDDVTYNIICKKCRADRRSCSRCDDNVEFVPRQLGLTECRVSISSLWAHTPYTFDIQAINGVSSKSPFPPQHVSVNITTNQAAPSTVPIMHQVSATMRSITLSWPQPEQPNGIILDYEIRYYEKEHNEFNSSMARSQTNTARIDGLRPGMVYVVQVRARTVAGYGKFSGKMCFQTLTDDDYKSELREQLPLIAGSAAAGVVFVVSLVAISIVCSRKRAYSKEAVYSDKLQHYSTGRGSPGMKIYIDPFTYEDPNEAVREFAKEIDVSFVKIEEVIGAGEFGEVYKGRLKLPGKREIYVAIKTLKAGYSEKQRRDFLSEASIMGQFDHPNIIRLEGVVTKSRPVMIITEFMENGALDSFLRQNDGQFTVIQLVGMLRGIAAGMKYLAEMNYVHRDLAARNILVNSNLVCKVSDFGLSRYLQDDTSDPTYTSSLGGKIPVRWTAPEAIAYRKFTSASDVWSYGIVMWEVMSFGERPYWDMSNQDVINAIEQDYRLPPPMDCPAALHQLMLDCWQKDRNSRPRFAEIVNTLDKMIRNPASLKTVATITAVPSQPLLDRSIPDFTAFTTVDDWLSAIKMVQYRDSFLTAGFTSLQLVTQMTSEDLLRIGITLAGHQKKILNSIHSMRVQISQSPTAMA
# [11] = biological target: T3, Ephrin type-B receptor 1 (Homo sapiens); conditions: at 10 µM
# [12] = biological target: T4, Ephrin type-B receptor 2 (Homo sapiens) (UniProt P29323); conditions: at 1 µM
# T4 sequence (whole entry): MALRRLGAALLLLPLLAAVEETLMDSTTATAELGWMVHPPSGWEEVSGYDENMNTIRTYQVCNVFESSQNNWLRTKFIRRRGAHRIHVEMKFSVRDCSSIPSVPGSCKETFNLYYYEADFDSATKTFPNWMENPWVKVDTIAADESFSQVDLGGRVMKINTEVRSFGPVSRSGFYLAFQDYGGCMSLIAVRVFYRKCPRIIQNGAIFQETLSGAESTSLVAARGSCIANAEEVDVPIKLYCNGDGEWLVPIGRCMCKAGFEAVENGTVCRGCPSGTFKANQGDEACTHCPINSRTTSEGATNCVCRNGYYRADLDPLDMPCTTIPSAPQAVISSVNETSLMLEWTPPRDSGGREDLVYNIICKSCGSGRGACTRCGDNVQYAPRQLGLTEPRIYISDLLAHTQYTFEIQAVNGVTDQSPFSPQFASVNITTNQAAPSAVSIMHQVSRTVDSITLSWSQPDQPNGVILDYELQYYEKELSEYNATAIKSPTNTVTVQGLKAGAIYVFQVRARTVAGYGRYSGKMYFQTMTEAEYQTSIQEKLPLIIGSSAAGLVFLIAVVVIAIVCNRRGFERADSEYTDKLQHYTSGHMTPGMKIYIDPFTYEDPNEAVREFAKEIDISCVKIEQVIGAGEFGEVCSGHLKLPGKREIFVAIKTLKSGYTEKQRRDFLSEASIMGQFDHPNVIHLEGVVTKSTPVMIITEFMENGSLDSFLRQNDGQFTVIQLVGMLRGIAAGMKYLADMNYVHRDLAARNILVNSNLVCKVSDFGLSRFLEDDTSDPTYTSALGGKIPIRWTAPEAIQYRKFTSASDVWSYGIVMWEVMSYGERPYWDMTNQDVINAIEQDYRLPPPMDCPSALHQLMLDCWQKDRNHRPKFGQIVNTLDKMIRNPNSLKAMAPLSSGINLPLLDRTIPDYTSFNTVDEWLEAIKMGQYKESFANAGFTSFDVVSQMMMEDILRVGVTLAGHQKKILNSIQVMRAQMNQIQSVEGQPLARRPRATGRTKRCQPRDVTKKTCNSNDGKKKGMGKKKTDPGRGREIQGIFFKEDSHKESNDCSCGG
# [13] = biological target: T4, Ephrin type-B receptor 2 (Homo sapiens); conditions: at 10 µM
# [14] = biological target: T5, Ephrin type-B receptor 3 (Homo sapiens) (UniProt P54753); conditions: at 1 µM
# T5 sequence (whole entry): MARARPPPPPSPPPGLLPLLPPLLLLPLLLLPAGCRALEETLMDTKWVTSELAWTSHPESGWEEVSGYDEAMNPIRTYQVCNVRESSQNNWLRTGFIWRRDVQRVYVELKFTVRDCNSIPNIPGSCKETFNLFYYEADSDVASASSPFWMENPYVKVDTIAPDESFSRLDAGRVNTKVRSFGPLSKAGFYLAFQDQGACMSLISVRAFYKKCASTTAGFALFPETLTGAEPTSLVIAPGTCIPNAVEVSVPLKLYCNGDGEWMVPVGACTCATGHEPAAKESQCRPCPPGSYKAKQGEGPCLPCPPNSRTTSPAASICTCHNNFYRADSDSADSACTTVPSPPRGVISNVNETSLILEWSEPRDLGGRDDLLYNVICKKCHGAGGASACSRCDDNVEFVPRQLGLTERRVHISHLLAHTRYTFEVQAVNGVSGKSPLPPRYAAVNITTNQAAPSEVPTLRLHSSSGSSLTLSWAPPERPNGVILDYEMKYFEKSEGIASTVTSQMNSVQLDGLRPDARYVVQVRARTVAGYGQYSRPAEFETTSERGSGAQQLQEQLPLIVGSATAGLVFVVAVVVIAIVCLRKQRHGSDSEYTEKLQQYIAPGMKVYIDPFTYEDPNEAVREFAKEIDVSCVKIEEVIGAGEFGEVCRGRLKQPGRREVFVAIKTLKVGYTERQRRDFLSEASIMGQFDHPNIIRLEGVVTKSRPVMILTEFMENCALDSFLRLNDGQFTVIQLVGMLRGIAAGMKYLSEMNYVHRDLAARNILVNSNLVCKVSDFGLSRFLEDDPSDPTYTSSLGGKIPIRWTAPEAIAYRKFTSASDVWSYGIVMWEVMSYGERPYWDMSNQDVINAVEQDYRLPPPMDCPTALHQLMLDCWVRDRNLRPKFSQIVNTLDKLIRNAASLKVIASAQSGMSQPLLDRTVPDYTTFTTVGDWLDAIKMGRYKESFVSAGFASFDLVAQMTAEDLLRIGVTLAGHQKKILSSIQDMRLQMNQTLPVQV
# [15] = biological target: T5, Ephrin type-B receptor 3 (Homo sapiens); conditions: at 10 µM
# [16] = biological target: T6, Ephrin type-B receptor 4 (Homo sapiens) (UniProt P54760); conditions: at 1 µM
# T6 sequence (whole entry): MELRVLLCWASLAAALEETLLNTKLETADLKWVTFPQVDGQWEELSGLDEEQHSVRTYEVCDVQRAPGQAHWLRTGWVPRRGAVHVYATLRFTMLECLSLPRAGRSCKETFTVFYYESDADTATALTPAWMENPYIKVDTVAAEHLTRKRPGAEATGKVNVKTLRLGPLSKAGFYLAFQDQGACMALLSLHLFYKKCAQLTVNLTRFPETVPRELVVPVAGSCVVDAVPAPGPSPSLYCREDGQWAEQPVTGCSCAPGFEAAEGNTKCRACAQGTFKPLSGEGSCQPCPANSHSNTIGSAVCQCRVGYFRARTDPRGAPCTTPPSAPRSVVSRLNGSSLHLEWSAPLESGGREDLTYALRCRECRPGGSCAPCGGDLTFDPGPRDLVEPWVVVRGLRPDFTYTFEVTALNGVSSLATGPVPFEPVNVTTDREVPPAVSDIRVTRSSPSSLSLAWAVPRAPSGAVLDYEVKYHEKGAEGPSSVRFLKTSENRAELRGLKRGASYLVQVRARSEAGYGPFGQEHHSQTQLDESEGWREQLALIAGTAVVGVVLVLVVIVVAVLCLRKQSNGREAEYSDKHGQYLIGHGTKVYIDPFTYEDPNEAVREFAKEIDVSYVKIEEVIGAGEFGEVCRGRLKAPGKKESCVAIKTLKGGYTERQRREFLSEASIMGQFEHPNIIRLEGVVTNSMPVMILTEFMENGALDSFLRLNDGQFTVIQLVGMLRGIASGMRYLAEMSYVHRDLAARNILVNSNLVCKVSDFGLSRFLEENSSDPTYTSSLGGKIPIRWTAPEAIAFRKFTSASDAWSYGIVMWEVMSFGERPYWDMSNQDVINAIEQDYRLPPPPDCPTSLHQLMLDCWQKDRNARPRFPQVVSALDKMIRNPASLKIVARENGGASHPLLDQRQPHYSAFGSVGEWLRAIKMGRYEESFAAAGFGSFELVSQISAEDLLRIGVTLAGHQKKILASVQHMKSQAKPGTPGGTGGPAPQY
# [17] = biological target: T6, Ephrin type-B receptor 4 (Homo sapiens); conditions: at 10 µM
# [18] = biological target: Focal adhesion kinase 1 (Homo sapiens) (UniProt Q05397); conditions: at 1 µM
# Focal adhesion kinase 1 (Homo sapiens), sequence (Q05397 2-1052 limits assumed): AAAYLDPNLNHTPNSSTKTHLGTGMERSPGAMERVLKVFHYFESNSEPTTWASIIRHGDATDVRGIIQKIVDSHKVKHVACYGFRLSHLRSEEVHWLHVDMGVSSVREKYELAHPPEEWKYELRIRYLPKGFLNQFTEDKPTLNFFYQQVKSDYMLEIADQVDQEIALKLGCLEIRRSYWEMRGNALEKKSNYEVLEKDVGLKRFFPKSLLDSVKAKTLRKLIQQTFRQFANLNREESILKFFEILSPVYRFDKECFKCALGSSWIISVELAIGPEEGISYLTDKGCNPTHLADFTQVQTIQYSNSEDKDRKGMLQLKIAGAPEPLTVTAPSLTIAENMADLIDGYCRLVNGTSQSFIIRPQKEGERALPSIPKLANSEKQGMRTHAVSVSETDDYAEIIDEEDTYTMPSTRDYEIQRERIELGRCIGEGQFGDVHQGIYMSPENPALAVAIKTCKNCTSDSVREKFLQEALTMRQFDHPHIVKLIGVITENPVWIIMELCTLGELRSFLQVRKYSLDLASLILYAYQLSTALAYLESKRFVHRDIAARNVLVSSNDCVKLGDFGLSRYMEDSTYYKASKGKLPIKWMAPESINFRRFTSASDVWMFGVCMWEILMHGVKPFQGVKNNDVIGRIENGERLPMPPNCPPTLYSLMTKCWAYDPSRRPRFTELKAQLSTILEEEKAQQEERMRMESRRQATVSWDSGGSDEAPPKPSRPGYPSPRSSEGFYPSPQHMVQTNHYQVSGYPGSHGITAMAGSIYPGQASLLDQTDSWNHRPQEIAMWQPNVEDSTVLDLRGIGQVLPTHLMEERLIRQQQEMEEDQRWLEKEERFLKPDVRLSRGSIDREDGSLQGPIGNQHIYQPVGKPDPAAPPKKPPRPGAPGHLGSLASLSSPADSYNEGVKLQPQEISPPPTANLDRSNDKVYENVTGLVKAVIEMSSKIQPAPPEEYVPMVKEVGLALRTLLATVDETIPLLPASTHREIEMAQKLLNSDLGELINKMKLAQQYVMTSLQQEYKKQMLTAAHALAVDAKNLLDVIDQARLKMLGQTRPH
smiles,measurement,setting,value
COc1cc2ncnc(Nc3ccc(OCc4ccccc4)cc3)c2cc1OC,residual activity,[1],113%
same,residual activity,[2],118%
same,residual activity,[3],93%
same,residual activity,[4],116%
same,residual activity,[5],104%
same,residual activity,[6],109%
same,residual activity,[7],90%
same,residual activity,[8],118%
same,residual activity,[9],101%
same,residual activity,[10],94%
same,residual activity,[11],106%
same,residual activity,[12],118%
same,residual activity,[13],114%
same,residual activity,[14],117% (inactive)
same,residual activity,[15],100%
same,residual activity,[16],117%
same,residual activity,[17],132%
same,residual activity,[18],136%
